# According to ChEMBL document CHEMBL3988442, “University of Dundee, Small-Polar-MMV Screening Library” (2021):
# Hit rate of the full screen: of about 48,000 compounds, about 13,000 (27%) showed an effect of 50% or more. Some of the results follow.
# Test system: Wolbachia pipientis
# Experiment: Anti-Wolbachia Cell-Based Screen
# Format: functional
# Parameters: scale not given: in the data most compounds retested in dose-response had high values
# Conditions: 5 µM
row,SMILES,Percent Effect
1,CN1C(=O)CO[C@H](c2ccc(NC(=O)c3cccnc3)cc2)[C@H]1CO,-10.51%
2,Cc1cc(C)n(CC(=O)N2Cc3cnc(C(C)(C)C)nc3C2)n1,-6.513%
3,COC(=O)[C@@H]1Cc2c[nH]c3cccc(c23)[C@H](CC(C)C)N1,-15.46%
4,CCN(CC)C(=O)CCNC(=O)N(C)Cc1ccc(SC)c(OC)c1,28.83%
5,CS(=O)(=O)c1ccc2c(c1)N(C(=O)c1cccc(F)c1)CCC2,5.094%
6,CC(=O)Nc1nc(C2CCN(C(=O)Cc3ccccc3)CC2)cs1,87.03%
7,COCC1CN(S(=O)(=O)N(C)C)Cc2ncn(CC3CC3)c21.O=C(O)C(F)(F)F (stereo not given),108.7%
8,CC(C)(NC(=O)c1coc(COc2cccc(F)c2)n1)C(N)=O,11.65%
9,N#Cc1cccnc1N1CCC(Nc2ccccc2)C1 (stereo not given),96.82%
10,COc1ccc(OC)c(C(O)CN2CC(n3cccn3)C2)c1 (stereo not given),-4.387%
11,Cc1cnc(CNC(=O)NCc2cccnc2N(C)C)s1,-3.719%
12,CC(C)[C@@H]1CN(CCOc2ccccc2)C[C@H]1NS(=O)(=O)N(C)C,3.365%
13,Cc1ccc(-c2nc(CN3CCOC(Cn4cccn4)C3)co2)cc1 (stereo not given),108.6%
14,O=C(c1ccccn1)N1C[C@@H]2CC[C@H](C1)N(C(=O)CCc1ccsc1)C2,-35.6%
15,COc1ncccc1NC(=O)NC(C)(C)c1ncc(C)s1,4.256%
16,CC(C)N1CCCC(CN(C)c2ccc(Cn3ccnc3)cn2)C1 (stereo not given),-1.53%
17,O=C1CC[C@H]2[C@H](CCN2C(=O)C2CCCO2)N1CCN1CCCC1 (stereo not given in full),13.58%
18,Cc1cc(C)c(CNC(=O)N2CCCC2c2cc(C)on2)c(=O)[nH]1 (stereo not given),104.6%
19,COC1CCN(S(=O)(=O)N2CCC3(CCCNC3=O)C2)CC1 (stereo not given),4.322%
20,Cc1nccn1C1CCCN(C(=O)c2ccc3c(c2)COC3)C1 (stereo not given),0.6755%
21,Cc1cc(C)nc(N2Cc3cnn(Cc4ccc(F)cc4)c3C2)n1,10.67%
22,Cc1nc(CC(=O)NCCN2CCC(c3ccccc3C)C2)cs1 (stereo not given),-10.54%
23,CCCC(=O)NCCc1cc(N2CCN(C(C)=O)CC2)nc(C2CC2)n1,96.87%
24,CN(C)[C@@H]1CN(Cc2ccccn2)C[C@H]1c1cn(C)c2ccccc12.Cl,130.6%
25,CC(CCSc1ccccc1)N1CCN(C(=O)c2ccccc2O)CC1 (stereo not given),4.975%

row,SMILES,Percent Effect
1,CCN1CCC(CNC(=O)C2(c3cccc(C)c3)CC2)C1 (stereo not given),-3.143%
2,Cc1noc(C)c1CN1CCC2(CCN(Cc3cccc(F)c3)CC2)C1.O=C(O)C(F)(F)F.O=C(O)C(F)(F)F,108.5%
3,Cn1cc(CNS(=O)(=O)c2cc(F)ccc2F)cn1,-25.59%
4,COc1ccccc1CN1CC(OC)CN(C(=O)OCC(C)C)CC1=O (stereo not given),116.7%
5,Cc1ccc(N2CCC(NC(C)c3cccs3)CC2)nc1 (stereo not given),-4.773%
6,O=C(O)C(F)(F)F.O=C(O)C(F)(F)F.c1cnc(N2CCC3(CCN(CC4CC4)CC3)CC2)nc1,-4.913%
7,COc1ccc(-c2noc(CN3CC(n4cccn4)C3)n2)c(OC)c1,7.442%
8,CCC1(O)CCCN(c2nc(C(C)(C)C)nc3c2cnn3C)C1 (stereo not given),-1.49%
9,N#Cc1cnn(C(=O)COc2ccccc2F)c1N,-3.189%
10,COc1ccc(CN(Cc2cncn2C)CC2CCCO2)c(OC)c1.O=C(O)CC(O)(CC(=O)O)C(=O)O (stereo not given),-9.808%
11,COCCN1C(=O)CC[C@]12CC[C@@H](NCc1ccc(OC)cc1)CC2,-14.96%
12,O=C(NCCc1cccc(Cl)c1)C1CCOCC1,2.096%
13,COc1ccc(C2=CCN(C(=O)C3CC(=O)N(C4CC4)C3)CC2)cc1 (stereo not given),-2.251%
14,Cc1nc(C2CCN(C[C@H](C)CO)CC2)cc(N2CCOCC2)n1,2.667%
15,CC(Nc1cccc(Oc2ccc(C#N)cn2)c1)C(=O)NC1CC1 (stereo not given),4.844%
16,CN(Cc1ccco1)c1ccc(C(=O)NCCCc2ccccn2)cn1,-0.2765%
17,OCC1(CNC2CCc3cc4c(cc32)OCCO4)CC1 (stereo not given),-8.17%
18,CN(Cc1cc(C2CC2)[nH]n1)C(=O)c1cnn2ccn(C)c12,92.15%
19,CCn1c(C)nnc1CN(C)C1CCN(CCOc2ccccc2)C1 (stereo not given),149.5%
20,COC(C(=O)N1CCN(Cc2noc(C)n2)CC1)c1ccccc1 (stereo not given),-8.523%
21,COCCNC(=O)C(C)S(=O)(=O)c1ccc(OC)cc1 (stereo not given),-5.557%
22,CCN(CCc1nc2cc(C)ccc2[nH]1)C(=O)[C@@H](N)Cc1c[nH]cn1,-4.555%
23,Cc1cccnc1N1CCN(Cc2cc(O)c3cccc(F)c3n2)CC1,-4.875%
24,Cc1ccc(CN(CC(=O)NCC2CCOC2)c2ccc(F)cc2)o1 (stereo not given),-9.674%
25,O=C(c1ccc(N2CCCC2)nn1)N1CCCc2cc(F)c(F)cc21,-2.029%

row,SMILES,Percent Effect
1,COc1ccc([C@@H]2C[C@H](NC(C)=O)C[C@H](CCc3ccccc3)O2)cn1,7.698%
2,CS(=O)(=O)N1CC2(CCCN(C3COC3)C2)Cc2ccccc21 (stereo not given),116.4%
3,O=C(C1CCOCC1)N1CCCC1c1cncc(CN2CCCC2)n1 (stereo not given),74.28%
4,CS(=O)(=O)Nc1cnn(Cc2cccc(Cl)c2)c1,81.71%
5,CCS(=O)(=O)N(C)C(=O)c1cc(C)n(-c2cccc(OC)c2)c1C,-13.82%
6,O=C(N[C@@H]1CN(Cc2cccc(F)c2)C[C@H]1O)c1cscn1,114.1%
7,Cc1cc(=O)n(CC(=O)NCC2CCCO2)c(-c2cccc(Cl)c2)n1 (stereo not given),14.67%
8,O=C(CCn1cccn1)NS(=O)(=O)N1CCCc2ccccc21,-12.53%
9,CN(Cc1ccco1)C[C@H]1OC[C@@H]2CCN(Cc3nccs3)C[C@@H]21,-15.41%
10,Cc1ccc(CNC2CCc3nc(C(C)C)nn3C2)o1 (stereo not given),110.7%
11,CN(C)CCn1ccc2cc(NC(=O)NCc3ncnn3C)ccc21,9.223%
12,Cc1cc(N2CCN(C(=O)[C@@H]3C[C@@H]4C=C[C@H]3C4)CC2)nc2ccccc12,54.26%
13,CC(c1ccccc1)n1c(SCC(=O)O)nnc1-c1ccccc1Cl (stereo not given),9.035%
14,CN(C)C(=O)CN1C[C@H]2CCN(Cc3ccccc3)CC[C@H]2S1(=O)=O.O=C(O)C(F)(F)F,-15.21%
15,COc1ccc(CNC[C@H]2COCc3nc4cc(F)ccc4n32)cn1,2.56%
16,CN1CCN(C[C@@H]2CN(C(=O)c3ccccc3C#N)C[C@@H]2CO)CC1,6.523%
17,Nc1nc2c(c(=O)[nH]1)CCN(C(=O)c1cccc3nccnc13)C2,6.132%
18,Cc1ccc(C(F)(F)F)cc1NC(=O)C1CCCN1 (stereo not given),84.86%
19,CNC(=O)N1CCC2(CC1)CNc1ccc(F)cc12.Cl,2.564%
20,Cc1noc(C)c1CCC(=O)N(C)C(C)c1cccs1 (stereo not given),-6.492%
21,COc1cc2c(nn1)CCN(Cc1nnc(Cc3ccccc3)o1)C2,16.22%
22,Cc1ccc(-c2nc(CN3CCCC3Cn3cc(C)cn3)no2)cc1 (stereo not given),3.147%
23,Cc1ncnc(NCC(C)N(C)c2ccccc2)c1C (stereo not given),-9.709%
24,COc1ccc(CCC(=O)N2CCCC(n3cncn3)C2)cc1 (stereo not given),106.9%
25,CN1CCN(Cc2ccccc2Oc2cncc(C(N)=O)n2)CC1,7.262%
